The results in this text go back to PubChem BioAssay AID504434 (National Center for Advancing Translational Sciences (NCATS), 2011).

The assay is described as follows: Secondary Assay for lipid storage modulators: AML12 cell LDSA assay for probe SAR. As to conditions: AML12 lipid droplet accumulation, BODIPY 493/503 imaging, oleate. From the text:
NIH Molecular Libraries Probe Production Centers Network [MLPCN] NIH Chemical Genomics Center [NCGC] MLPCN Grant: 1 R03 MH085686-01 Assay Submitter (PI): Beller, Mathias; Max-Planck-Institut fur Biophysikalische Chemie NCGC Assay Overview: Storing lipids as a reservoir for energy or the anabolism of elementary metabolites is a common feature of probably all cells and is conserved from bacteria to humans. The universal cellular lipid storage organelle is the so-called lipid storage droplet (LD). Although ubiquitous, LDs share a simple structure composed of a hydrophobic core that harbors the storage lipids, which is shielded by a droplet-specific phospholipid monolayer to which proteins are attached. The current model of LD biogenesis involves an incorporation of the lipid core into the membrane leaflets of the endoplasmic reticulum (ER) followed by a subsequent budding-like maturation of a LD, which ultimately pinches off. […]
NCGC Assay Protocol Summary: The assay was performed with AML12 cells, using an oleic acid feeding protocol similar to the S3 assay. […] Fluorescence was detected by excitation of the fluorophores with a 488-nm laser on an Acumen Explorer (TTP Lab Tech). […] Cells were detected using channel 3 (575-640 nm) with 5-um width and 100-um depth filters. The ratio of the number of objects in PMT channel 2 over the number of objects in PMT channel 3 was also calculated. […]

Structures are written as SMILES. Inconclusive results are not listed. Active and inactive are the calls of the source. Calls come from the whole dose curve; as a rule, active = well fitted curve in the direction sought with a large enough effect; inconclusive = small, poorly fitted or top-dose-only effect, or effect the other way, or another doubt; inactive = no such curve, though single readings can be large or run the other way.

Regarding `CCC/C=C/C/C=C/C=C/C=N/NN=O`, the Potency is 499 nM (active).
